A selection: hits, their analogues and other compounds. The true share with any hit is near 5.7%.
PI5P4K alpha inh: blocks human PI5P4K alpha kinase activity; actives 1.2% (n = 330,000); PI5P4Kalpha enzyme, ADP-Glo luminescence, 60 min; active compounds read low; max response, %; P48426; active means max response of -50% or lower; inconclusive means between -30% and -50%; inactive means -30% or higher; further: value at the top dose of about 77 µM
Target sequence (P48426 whole entry, looked up): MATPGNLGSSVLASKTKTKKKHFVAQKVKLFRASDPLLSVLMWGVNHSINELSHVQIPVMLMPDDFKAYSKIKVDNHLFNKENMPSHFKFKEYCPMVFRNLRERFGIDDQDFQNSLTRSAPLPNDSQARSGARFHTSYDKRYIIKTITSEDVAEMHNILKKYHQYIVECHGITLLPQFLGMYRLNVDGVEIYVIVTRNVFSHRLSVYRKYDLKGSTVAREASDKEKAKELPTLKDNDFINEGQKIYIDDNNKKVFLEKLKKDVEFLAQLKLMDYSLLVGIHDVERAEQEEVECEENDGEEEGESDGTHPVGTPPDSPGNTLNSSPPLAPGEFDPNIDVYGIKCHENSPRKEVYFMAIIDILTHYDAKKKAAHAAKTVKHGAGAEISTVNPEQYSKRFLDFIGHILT
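Human PI5P4Kalpha with substrate in 0.038 M HEPES pH 7.4, 0.28 mM EGTA, 0.1% CHAPS, 5% DMSO; reaction started with 5 microM ATP (final), 60 min at room temperature. ADP formed read by ADP-Glo luminescence.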
JMJD2E inh: inhibitors of human JMJD2E histone demethylase | actives 1.6% (n = 230,000) | Potency, µM (doses to about 57.1 µM), hits mostly inhibitors | JMJD2E catalytic domain, FDH-coupled NADH fluorescence (FDH is formaldehyde dehydrogenase); active means well fitted inhibition curve with a large enough effect, not every such curve was filed as active; inconclusive means small, poorly fitted or top-dose-only effect, or another doubt; inactive means no such curve, though single readings can be large or run the other way; further: nearly all actives have a fitted effect of over 50% in size
JMJD2A Tudor inh: blocks the human JMJD2A Tudor domain; Potency, µM (titrated, usually from 114 µM), hits mostly inhibitors; O75164; actives 4.4% (n = 390,000); AlphaScreen JMJD2A-Tudor / H3K4me3 peptide binding; further: nearly all actives have a fitted effect of over 50% in size
BAZ2B inh: inhibitors of human BAZ2B bromodomain. Q9UIF8. AlphaScreen BAZ2B-H3K14Ac peptide displacement. Potency, µM (highest dose often 114 µM), hits mostly inhibitors. actives 4.4% (n = 360,000). AID 504333; further: nearly all actives have a fitted effect of over 60% in size
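AlphaScreen displacement of biotin-H3(5-23)K14Ac peptide (50 nM final) from BAZ2B (50 nM final) in PBS pH 7.4, 0.01% Tween-20; complex preformed 30 min RT, then compounds (top 110 uM) 30 min RT, beads 20 min dark.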
HP1b chromo inh: blocks HP1-beta chromodomain binding to methylated histone tails; P83916; AlphaScreen HP1-beta / biotin-H3K9me3 peptide binding; Potency, µM (doses to about 114 µM), most hits filed as inhibitors; actives 0.56% (n = 390,000); AID 540317; further: nearly all actives have a fitted effect of over 70% in size
Target sequence (P83916 whole entry, looked up): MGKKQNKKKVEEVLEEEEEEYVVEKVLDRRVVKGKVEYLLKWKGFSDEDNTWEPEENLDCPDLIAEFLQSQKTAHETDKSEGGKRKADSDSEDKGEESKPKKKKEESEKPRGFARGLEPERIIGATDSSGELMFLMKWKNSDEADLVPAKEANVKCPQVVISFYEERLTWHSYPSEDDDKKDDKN
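Compound inhibition of the preformed complex between 50 nM HP1-beta and 50 nM biotinylated H3K9me3 peptide was read by AlphaScreen. Buffer was PBS pH 7.4 with 0.01% Tween-20. Incubations ran 30 min at room temperature, with 10 ug/mL donor/acceptor beads.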
L3MBTL1 inh: inhibitors of human L3MBTL1. Q9Y468. Potency, µM (series often up to 57.1 µM), usual class: inhibitors. AID 485360. actives 0.66% (n = 230,000). AlphaScreen L3MBTL1–H3K9me1 peptide binding; further: nearly all actives have a fitted effect of over 60% in size
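First, the protein-peptide complex forms for 30 min at room temperature (L3MBTL1 50 nM, biotinylated H3K9me1 peptide 75 nM). Next, compounds are pin-transferred and incubated 30 min. Finally, AlphaScreen beads are added and read after 30 min.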
Hits are given with their value; - = inactive; ? = inconclusive; . = no result given; ! = a repeat was not active; [ ] = dose if it differs, or a comment. Unless noted, the call rests on the fitted dose curve; in most records, active means well fitted inhibition curve with a large enough effect; inconclusive means small, poorly fitted or top-dose-only effect; inactive means no such curve, though single readings can be large or run the other way.

SMILES | PI5P4K alpha inh | JMJD2E inh | JMJD2A Tudor inh | BAZ2B inh | HP1b chromo inh | L3MBTL1 inh
CCn1cnc2cc(NCc3nc4ccccc4n3Cc3ccccc3)ccc21 | - | ? | 45µM | 40µM | - | ?
Cn1cc(CN2CCCC(C(=O)c3nccn3C)C2)c(-c2cccc(Cl)c2)n1 (configuration not stated) | - | - | - | - | - | -
COc1cc2cc(CN(Cc3nnnn3Cc3ccco3)C3CCCCC3)c(=O)[nH]c2cc1OC | - | ? | ? | - | - | -
[O-][n+]1onc2c1CCC(=N/O)/C2=N\Nc1ccccc1 | . | - | . | 50µM | . | ?
Cc1ccccc1S(=O)(=O)Nc1nc2ccccc2nc1N1CCOCC1 | - | ? | - | 56µM | - | .
O=C1c2cccc3c([N+](=O)[O-])ccc(c23)C(=O)N1O | ? | . | ? | 50.1µM | - | .
O=C(NC1CCCCC1)C(c1ccccc1)n1c(=O)c(-c2ccco2)nc2ccccc21 (configuration not stated) | -79.8 | . | . | . | . | .
CC(C)C(OC(=O)C1=Cc2ccccc2OC1)C(=O)NCC1CCCO1 (configuration not stated) | ? | . | 50µM | . | ? | .
O=C(C(Cc1ccccc1)n1cccc1)N1CCN(c2cccc(Cl)c2)CC1 (configuration not stated) | - | - | - | - | - | .
O=c1[nH]c2ccccc2n2c(=S)[nH]nc12 | - | - | 3.55µM | - | - | -
COc1ccc2[nH]c3c(c2c1)CCN1C(=O)C(CC(=O)NCC24CC5CC(CC(C5)C2)C4)C[C@H](C(=O)N2CCOCC2)[C@@]31CCC1CCCC1 (some centres not stated) | - | . | 40µM | . | - | -
N#Cc1ccc(C(C(=O)NC2CCCCC2)n2c(=O)c(-c3ccco3)nc3ccccc32)cc1 (configuration not stated) | -74.5 | . | . | . | . | .
CN1CCc2cccc3c2[C@@H]1Cc1ccc(O)c(O)c1-3 | -61.2 | 31.6µM | 12.6µM | 35.5µM | ? | -
COc1ccc(C)cc1S(=O)(=O)N1CCC(C(=O)N2CCN(C)CC2)CC1 | - | - | - | - | - | -
CCOC(=O)COc1ccc(C2NC(C(=O)O)CS2)cc1 (configuration not stated) | - | ? | 7.9µM | 56µM | ? | -[11.4 µM]
O=C(CCCN1C(=O)/C(=C\c2cccs2)SC1=S)Nc1ccccc1O | - | . | . | . | . | .
O=C1CCCc2c1cc(C(=O)O)c(=O)n2-c1ccccc1 | - | - | - | - | - | -
COc1ccc([C@H]2[C@H](C(=O)OC(C)(C)C)N3N=Cc4ccccc4C3C23C(=O)c2ccccc2C3=O)c(OC)c1 (some centres not stated) | - | - | ? | ? | - | -
CN(Cc1ccc(Cl)s1)C(=O)CN1C(=O)N(C)C2(CCCCC2)C1=O | - | . | - | - | - | -
COC(=O)[C@@H]1C[C@@]2(O)[C@H](O)[C@H](O)[C@H](O)C[C@H]2N1Cc1ccc(-c2ccccc2)cc1 | - | 8.9µM! | - | - | - | .
Clc1nc(NCc2cccs2)c2[nH]cnc2n1 | . | . | - | . | - | .
CC(C)OCCCn1c(=O)c2ccccc2n2c(-c3ccc(F)c(F)c3)nnc12 | . | . | ? | 50µM | - | .
CC1CCCC(C)N1S(=O)(=O)c1ccc(NC(=O)CNCC2CCCO2)cc1 (configuration not stated) | . | - | 17.8µM | 56.2µM | - | -
CCOC(=O)C1Nc2ccc(C(=O)O)cc2C2C=CCC12 (configuration not stated) | -68.9 | . | 3.98µM | 39.8µM | 7.94µM | -[2.29 µM]
CC(C)COC(=O)c1ccc2c(c1O)C(=O)c1ccccc1C2=O | - | - | 7.9µM | 10µM | ? | .
SMILES | PI5P4K alpha inh | JMJD2E inh | JMJD2A Tudor inh | BAZ2B inh | HP1b chromo inh | L3MBTL1 inh
Cc1noc(C)c1C(=O)OCC(=O)Nc1ncc(C(F)(F)F)cc1Cl | - | . | - | . | - | -
O=c1c2ccccc2n(Cc2cccc(F)c2)c(=O)n1Cc1ccccc1Cl | . | . | - | - | - | .
CCn1cc(S(=O)(=O)c2ccccc2)c(=O)c2cc(F)c(N3CCN(c4ccccc4)CC3)cc21 | . | . | - | - | - | .
O=C(CNC(=O)c1ccc(Cl)cc1Cl)OCN1C(=O)c2ccccc2C1=O | - | . | - | - | - | -
CCOc1cc(-c2sc(Nc3ccc(CC)cc3)n[n+]2-c2ccccc2)ccc1OC | - | . | ? | ? | - | -
Cc1ccc(/C=C2\C(=O)NC(=O)N2C)o1 | - | . | - | - | - | .
CC(C)OP(=O)(c1ccc(N(C)C)cc1)C(O)c1ccc(N(C)C)cc1 (configuration not stated) | - | . | 4.5µM | - | - | .
CCN(c1ccccc1)S(=O)(=O)c1ccc2[nH]cc(C(=O)NCCOC)c(=O)c2c1 | - | ? | - | - | - | -
O=c1n(Cc2ccccc2Cl)c2ccccc2c2nc(-c3ccccc3)nn12 | . | . | - | - | - | .
CCCCn1c(=O)c2oc3ccccc3c2n(Cc2ccccc2C)c1=O | . | . | - | - | - | .
CC(=O)Nc1ccc(NC(=O)c2ncoc2-c2ccco2)cc1 | . | . | - | - | - | .
O=C(CSc1nnc(-c2ccc(S(=O)(=O)N3CCCC3)cc2)o1)NCc1ccco1 | . | - | - | 50.1µM | - | -
Oc1ccccc1/C=N/NC(=S)NC1CC2C=CC1C2 (configuration not stated) | - | 25µM | 45µM | 28µM | - | ?
Cc1cc(C(=O)NN=C2CCCC2)c2ccccc2n1 | - | . | 11.2µM | - | - | -
COc1cc2c(cc1OC)/C(=C/C(=O)c1ccc(C)cc1)NCC2 | - | . | ? | ? | - | .
Cc1ccc(NS(=O)(=O)c2c(C)nc3sc(C)c(C)n3c2=O)cc1F | . | . | - | - | - | .
O=C(/C=C/c1ccco1)OCc1nnc(-c2ccccc2)o1 | - | - | - | 50µM | - | .
CCOC(=O)c1ccc(N2C(=O)CC(C(=O)OC)=C2C)cc1 | - | - | - | - | - | -[11.4 µM]
CC(C)CCN1C(=O)c2ccc(C(=O)Nc3ccccc3C(=O)O)cc2C1=O | -60 | . | - | - | - | .
Cc1csc(CNc2ncnc3cc(-c4ccc5c(c4)OCO5)ccc23)n1 | . | . | 56.2µM | . | . | .
COc1ccc(Br)cc1/C=N/NC(=O)c1cc(Br)ccc1O | . | ? | . | 56µM | . | .
O=C(Nc1nonc1-c1ccc(Cl)cc1)c1ccccc1F | . | . | - | - | - | .
CCS(=O)(=O)c1ccc2oc(SCC(=O)NCc3ccccc3)nc2c1 | - | - | - | - | - | -[11.4 µM]
O=C(C1CCCN(S(=O)(=O)c2ccc(Br)s2)C1)N1CCN(c2ccccc2F)CC1 (configuration not stated) | . | . | - | - | - | .
N#Cc1nc(Nc2ccc(F)cc2)nc(NC2CCCC2)n1 | . | . | - | . | . | .
Cc1ccn2c(Nc3ccc4c(c3)OCCO4)c(-c3cccs3)nc2c1 | . | . | ? | 25.1µM | ? | .
COc1ccc(/C=C/C(=O)c2ccncc2)c2ccccc12 | - | - | 56.2µM | - | - | -
Cc1c(Cl)cccc1-n1ncc(C(=O)NCCN2CCN(C)CC2)c1C1CCN(C(=O)OC(C)(C)C)CC1 | . | . | - | - | - | .
CN1CCN(c2ccc(S(=O)(=O)N3CCCCC3)cn2)CC1 | - | - | - | - | - | .

Bioassay records from PubChem.
